# In PubChem BioAssay (NCI):
# Compounds without any hit were thinned out: in the full panel of roughly 79,000, 15% have a hit. Unmarked numbers belong to inactive results. Active and inactive are the calls of the source. No stated cut-off is given here; in the data, active means growth inhibition above about 70%; inactive means the rest.
# Assay: NCI Yeast Anticancer Drug Screen. Data for the bub3 strain (AID 167)
# Conditions: S. cerevisiae bub3 mutant strain, stronger effect = higher value; at 50.0 µM unless noted
# Protocol: Growth inhibition of yeast strains with defined genetic alterations is measured as a screen for potential anti-cancer activity. Selected strains with alterations in DNA damage repair or cell cycle control were exposed to compounds and growth inhibition was measured relative to vehicle treated controls. The strain used in this assay is bub3
row,Structure (SMILES),growth inhibition
1,C=C1C2CCC3(CCC4C5(C)CCCC4(C=[N+](CCO)C5)C3C2)C1O (stereo not given),-17.6%
2,COc1cc(OC)c(NC(=O)C2=C(C)NC(C)=C(C(=O)Nc3cc(Cl)c(OC)cc3OC)C2c2cccc([N+](=O)[O-])c2)cc1Cl,14.4%
3,CN(C)C(=S)/N=c1\ssc(=S)n1Cc1ccccn1,-9.55%
4,COc1c2c(cc3c1C(=O)c1c(O)cccc1C3=O)CC(O)CC2 (stereo not given),2.8%
5,C/C(=N\NC(=S)N1CCN(c2ccccn2)CC1)c1cccc(C)n1,89.5% (active)
6,CC(=O)OC1CCC2(C)C3CCC4(C)C(C(C)CCCC(C)C)CCC4C3C3CC32C1 (stereo not given),-3.05%
7,COC(=O)CCc1ccco1,6.95%
8,CCCN=C(N)C(C)=O,15.2%
9,CCOc1ccc(OCC)c(NC=O)c1,-11.8%
10,Cc1ccccc1C(=O)c1ccccc1C,-1.55%
11,CC(=O)OC1CCC2(C)C(C1)C(=O)OC1C2CCC2(C)C(C(C)CCCC(C)C)CCC12 (stereo not given),-3.85%
12,Cn1nnn(Cc2ccccc2)/c1=N/C(=S)Nc1ccccc1,3.1%
13,Cc1ccc2nc(C=Nc3ccccc3Cl)cc(C)c2c1,-4.45%
14,CCN(CC)C(=S)Oc1cc(Cl)c(Cl)cc1Cl,18.7%
15,CCN(CC)C(=O)c1c(Cl)cc(N(CC)CC)oc1=O,-41.1%
16,CCCCCCCCCCCC(O)C(C)(C)C (stereo not given),11.9%
17,CN1c2ccccc2C2CCCCC21 (stereo not given),22.8%
18,CN(C)c1c2ccccc2c(NC=O)c2ccccc12,-1.05%
19,COc1cccc(/C=C/C(C)=N/NC(N)=O)c1,6.35%
20,CNC(=O)C1C(=O)NC(=O)C1=C1CCCC1 (stereo not given),8.1%

row,Structure (SMILES),growth inhibition
1,COc1ccc(C(=O)N2N=C(C)C(C)(C)C2(C)O)cc1 (stereo not given),-29.8%
2,C/C(N=NC(=S)N1CC2CCC(CC2)C1)=C1\C=CC=CN1O,78% (active)
3,CC(CC(=O)Nc1ccccc1CC(c1c[nH]c2ccccc12)c1c[nH]c2ccccc12)C(=O)O (stereo not given),6.7%
4,O=C(O)c1cc(C(=O)C(=O)c2cc(C(=O)O)c(O)c3ccccc23)c2ccccc2c1O,-17.9%
5,N#C/C(=C/c1ccccc1)c1ccccc1,40.9%
6,O=C1CN2CCC1C/C2=C\c1ccnc2c(Cl)cc(Cl)cc12 (stereo not given),-12%
7,CCCOC(=O)CCCC(=O)N(C(C)C)C(C)C,21.9%
8,O=C(O)c1c(O)cc(=O)oc1-c1ccc(Cl)cc1,10.4%
9,CC(=O)N(C(=O)CC(=O)NNCc1ccccc1Cl)c1ccc(Cl)cc1,-17%
10,Oc1cc(O)c2c(c1)OC(c1ccc(O)c(O)c1)C(O)C2O (stereo not given),21.2%
11,CC(=O)Nc1ccc(NCC(=O)Nn2cnc3ccc(S(=O)(=O)Nc4ccc(NC(C)=O)cc4)cc3c2=O)cc1,-0.6%
12,O=C1CN(c2cccc(C(F)(F)F)c2)C(=O)CN1/N=C/c1cccnc1,27.9%
13,Cc1cc(C)c(CC(=O)c2ccccc2)c(C)c1,0.95%
14,CCCCCCC(=O)C/C(CCC(=O)N(Cc1ccccc1)Cc1ccccc1)=N\Nc1ccc([N+](=O)[O-])cc1[N+](=O)[O-],-11.4%
15,COC(=O)/C=C(\C(=O)OC)N1CCCCC1,2.3%
16,O=C1NCC2(CCNCC2)N1,11.1%
17,O=C(CCl)Oc1ccc(C(=O)O)cc1,0.85%
18,CC(=O)CCC(C)C1CCC2C3CCC4CCCCC4(C)C3CCC12C (stereo not given),-2.15%
19,COc1cccc(Br)n1,-8.85%
20,CCOC(=O)c1ccc(N=Cc2ccc(N(CCC#N)CCC#N)cc2)cc1,-1.5%
